Assay results from PubChem BioAssay (NCATS).
Results filed as inconclusive are left out. Activity calls are given as the source filed them. Calls come from the whole dose curve; as a rule, active = well fitted curve in the direction sought with a large enough effect; inconclusive = small, poorly fitted or top-dose-only effect, or another doubt; inactive = no such curve, though single readings can be large; an effect the other way counts as inactive or inconclusive.

Assays:
[1] = Cytometric Cell-Based qHTS for Inhibitors of the mTORC1 Signaling Pathway in MEF (Tsc2-/-, p53-/-) Cells (AID 2660); settings: mTORC1 pathway cytometry; series mostly up to 38.3 µM;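 note: percent of cells above a phospho-rpS6 to PI ratio cutoff in each well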
Summary of the method: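 Cells are plated, treated with compound for 24 hrs at 37 degree Celsius, then fixed, blocked and immunostained for phospho-rpS6 Ser235/236. Propidium iodide counterstain follows. Per-well % positive cells is derived from the PI-normalized phospho-S6 signal.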

[2] = High Content Imaging Cell-Based qHTS for Inhibitors of the mTORC1 Signaling Pathway in MEF (Tsc2-/-, p53-/-) Cells (AID 2666); settings: series mostly up to 38.3 µM;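 note: percent of cells scored positive for phospho-rpS6 Ser235/236 immunostaining by imaging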
Summary of the method: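 Read-out: % positive cells per well, with thresholds from highest- and lowest-signal wells, based on phospho-rpS6 (Ser235/236) intensity normalized to Hoechst nuclear stain. Cells: Tsc2-/-, p53-/- MEFs carrying empty vector; compound 24 hrs, 37 degree Celsius.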

[3] = High Content Imaging Cell-Based qHTS for Inhibitors of the mTORC1 Signaling Pathway in MEF Cells (AID 2667); settings: series mostly up to 38.3 µM;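 note: Tsc2-/- p53-/- MEFs stably re-expressing wild-type Tsc2 exposed 24 h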
Summary of the method: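 MEF (Tsc2-/-, p53-/-, WT Tsc2 re-expressed); cpd 24 h, 37 °C; PFA fix; Alexa-488 anti-p-rpS6 Ser235/236, PI, Hoechst; IN Cell imaging; Hoechst/Alexa-488 intensity ratio; % active cells, thresholds set from rapamycin and DMSO wells.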

[4] = Cytometry Cell-Based qHTS for Inhibitors of the mTORC1 Signaling Pathway in MEF cells (AID 2668); settings: mTORC1 pathway readout; series mostly up to 38.3 µM;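 note: Tsc2-/- p53-/- mouse embryonic fibroblasts stably re-expressing wild-type Tsc2; percent cells positive for phospho-rpS6 Ser235/236 relative to propidium iodide stain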
Summary of the method: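 Phospho-rpS6 (Ser235/236) immunofluorescence over PI signal, scored as % positive cells using thresholds from 7.5 nM rapamycin and DMSO wells, after 24 h compound exposure of WT-Tsc2-rescued Tsc2-/-, p53-/- MEFs. PI cell count recorded for viability.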

Measured: Potency

C#C[C@]1(O)CC[C@H]2[C@@H]3CCC4=Cc5oncc5CC4(C)[C@H]3CCC21C (stereo partly drawn)
inactive: [1] | [2] | [3]

CNC(=O)[C@H]1O[C@@H](n2cnc3c(NCc4ccc(N)cc4)ncnc32)[C@H](O)[C@@H]1O
inactive: [1] | [2] | [3]

Nc1nc(Nc2ccccc2)nc2c1ncn2[C@@H]1O[C@H](CO)[C@@H](O)[C@H]1O
inactive: all assays above

CCN(CC)c1ncnc2c1ncn2[C@@H]1O[C@H](COP(=O)(O)OP(=O)(O)C(Br)(Br)P(=O)(O)O)[C@@H](O)[C@H]1O
inactive: [1] | [2] | [3]

O=C(c1ccc(Cl)cc1)N1CCN(c2ccc([N+](=O)[O-])c3ncccc23)CC1
inactive: [1] | [2] | [3]

NCC1OC(O[C@H]2[C@H](O)[C@@H](OC3C(O)C(N)CC(N)C3OC3OC(CO)C(O)C(O)C3N)O[C@@H]2CO)C(N)C(O)C1O (stereo partly drawn)
inactive: [1] | [2] | [3]

Nc1ncnc2c1c(I)cn2[C@@H]1C[C@H](N)[C@@H](O)[C@H]1O
inactive: [1] | [2] | [3]

CO/S(=N\S(=O)(=O)c1ccc(Cl)cc1)c1ccc([N+](=O)[O-])cc1 (stereo not drawn)
inactive: [1] | [2] | [3]

CNc1ncnc2c1ncn2[C@@H]1O[C@H](CO)[C@@H](O)[C@H]1O
inactive: all assays above

Nc1nc(Cl)nc2c1ncn2[C@@H]1O[C@H](COP(=O)(O)OP(=O)(O)OP(=O)(O)O)[C@@H](O)[C@H]1O
inactive: all assays above
